First the molecules themselves.
B1: Caulobacter ParB omega fusion; a variant is named by its letters at X, in order, B8GW30 (parent)
chain: MESVVVGEPGMSEGRRGLGRGLSALLGEVDAAPAQAPGEQLGGSREAPIEILQRNPDQPRRTFREEDLEDLSNSIREKGVLQPILVRPSPDTAGEYQIVAGERAWRAAQRAGLKTVPIMVRELDDLAVLEIGIIENVQRADLNVLEEALSYKVLMEKFERTQENIAQTIGKSXSHVANXMRLLXLPDEVQSYLVSGELTAXHARAIAAAADPVALAKQIIEGGLSVRETEALARKAPNLSAGKSKGGRPPRVKDTDTQALESDLSSVLGLDVSIDHRGSTGTLTITYATLEQLDDLCNRLTRGI

In all, about 81,000 sequences were measured (“one-hybrid fitness for binding parS DNA”: median about -0.17, highest 2% from about 0.51 on). What follows is part of a selection rich in the highest values, with near analogues and random picks from the rest.

The variants in the assay derive from B1. Briefly: one-hybrid fitness for binding parS DNA (scaled: cognate 1, non-cognate 0); higher = stronger binding. As to conditions: with parS DNA site. Summed up:
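Pre- and post-selection plasmids were Illumina-sequenced, three replicate libraries were pooled, and any variant with under 10 reads was removed. The libraries were Caulobacter ParB with four specificity codons randomised, selected in E. coli USO through a HIS3 reporter whose site is 19 bp from the promoter. Cells grew 48 hours at 37°C on M9 without histidine, with 0.1 mM IPTG and 5 mM 3-AT. Fitness is the log change in variant-to-wild-type read ratio, rescaled against cognate and non-cognate.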
Turning to HGLV, the “one-hybrid fitness for binding parS DNA” value was at most 0.2. For DGHT the value was at most 0.2; for QIRE, at most 0.2; for RTPC, 0.625. For RTIM the value was 0.279; for RTIC, 0.912.

Regarding RTPF, the “one-hybrid fitness for binding parS DNA” value was at most 0.2. As for RTIY, the “one-hybrid fitness for binding parS DNA” value was 0.418.

On to QSQK, for which the “one-hybrid fitness for binding parS DNA” value was at most 0.2. On to CSYS, for which the “one-hybrid fitness for binding parS DNA” value is at most 0.2. For TQQS the value was at most 0.2. For the variant RYDC, the “one-hybrid fitness for binding parS DNA” value came out at 0.949. In the case of RYNP, the “one-hybrid fitness for binding parS DNA” value is at most 0.2. Take RYDQ: the “one-hybrid fitness for binding parS DNA” value came out at 0.223. The figure for RYNN is 0.364; for RYNC it is 0.86; for RYDY it is 0.422. The figure for PYET is at most 0.2; for QEHT it is at most 0.2; for KIRI it is at most 0.2.

Turning to THLT, the “one-hybrid fitness for binding parS DNA” value is at most 0.2. The figure for CDLR is at most 0.2; for RIDA it is 0.55; for RINA it is 0.596.

In the case of NINA, the “one-hybrid fitness for binding parS DNA” value was at most 0.2.

As for GNPS, the “one-hybrid fitness for binding parS DNA” value was at most 0.2. For RCND the value was at most 0.2; for VLGC, at most 0.2; for NLPL, at most 0.2. In the case of PQIT, the “one-hybrid fitness for binding parS DNA” value is at most 0.2.

Turning to SCSQ, the “one-hybrid fitness for binding parS DNA” value is at most 0.2. As for QQAG, the “one-hybrid fitness for binding parS DNA” value is at most 0.2. For RKPG the value was 0.552.

With RKIG, the “one-hybrid fitness for binding parS DNA” value is 0.855.

As for RKPP, the “one-hybrid fitness for binding parS DNA” value is at most 0.2. RKIN: the “one-hybrid fitness for binding parS DNA” value is 0.322. Turning to RKPD, the “one-hybrid fitness for binding parS DNA” value is at most 0.2. On to RKIH, for which the “one-hybrid fitness for binding parS DNA” value was at most 0.2.

MVDG: the “one-hybrid fitness for binding parS DNA” value is at most 0.2. For KIKY, the “one-hybrid fitness for binding parS DNA” value was at most 0.2. With NDWV, the “one-hybrid fitness for binding parS DNA” value is at most 0.2.

As for VADQ, the “one-hybrid fitness for binding parS DNA” value is at most 0.2. The figure for INHN is at most 0.2. Consider RTKW, for which the “one-hybrid fitness for binding parS DNA” value turned out to be 0.668. For RTVW, the “one-hybrid fitness for binding parS DNA” value amounted to 0.218. Regarding RTYW, the “one-hybrid fitness for binding parS DNA” value worked out at 0.262. For RTRW the value was 0.542; for RPKW, at most 0.2; for RTDW, at most 0.2.

On to NNGS, for which the “one-hybrid fitness for binding parS DNA” value is at most 0.2. The figure for PVIL is at most 0.2. With PSIS, the “one-hybrid fitness for binding parS DNA” value is at most 0.2. The figure for TSQY is at most 0.2; for PQCN it is at most 0.2. The figure for RTDP is at most 0.2. For the variant RTDG, the “one-hybrid fitness for binding parS DNA” value is 0.935. For RTDD the value was at most 0.2; for RTNF, 0.403. For RTNG the value was 0.968; for RTNH, at most 0.2. As to MGVN, the “one-hybrid fitness for binding parS DNA” value is at most 0.2. For DGDV the value was at most 0.2; for WCVR, at most 0.2. The figure for CTRY is at most 0.2; for YMTL it is at most 0.2. For CALA the value was at most 0.2. As to RNLG, the “one-hybrid fitness for binding parS DNA” value was determined as 0.831. As for RNSD, the “one-hybrid fitness for binding parS DNA” value is at most 0.2. The figure for RNSH is at most 0.2. For the variant RNGH, the “one-hybrid fitness for binding parS DNA” value is at most 0.2. The figure for RNWQ is at most 0.2; for RNWM it is at most 0.2; for RNWG it is 0.651. Regarding RNSG, the “one-hybrid fitness for binding parS DNA” value is 0.921. RNGN: the “one-hybrid fitness for binding parS DNA” value came out at 0.242. RNGG: the “one-hybrid fitness for binding parS DNA” value was determined as 0.841. For RNLY the value was 0.303; for RNLQ, at most 0.2. The figure for DCGR is at most 0.2; for MWMK it is at most 0.2.

For TMVR, the “one-hybrid fitness for binding parS DNA” value was at most 0.2. The figure for TWPL is at most 0.2; for YNCT it is at most 0.2.

For YGAI, the “one-hybrid fitness for binding parS DNA” value is at most 0.2.

As for AARF, the “one-hybrid fitness for binding parS DNA” value was at most 0.2. The figure for ITIY is at most 0.2. For RNQF the value was at most 0.2; for RNHK, at most 0.2; for RNHM, at most 0.2. Take RNCH: the “one-hybrid fitness for binding parS DNA” value is at most 0.2.

For RNYR, the “one-hybrid fitness for binding parS DNA” value was at most 0.2. For RNQG the value was 0.882. The figure for RNYG is 0.789; for RNYP it is at most 0.2; for RNQQ it is at most 0.2. For RNHG the value was 0.866; for RNCG, 0.771; for RNCF, at most 0.2.

These data come from a collection of fitness landscapes (doi:10.1016/j.celrep.2020.107928).
